Consider 40 molecules from ChEMBL document CHEMBL3988442, “University of Dundee, Small-Polar-MMV Screening Library” (2021).

Sialic acid-binding Ig-like lectin 9 (Homo sapiens), sequence (Q9Y336 whole entry): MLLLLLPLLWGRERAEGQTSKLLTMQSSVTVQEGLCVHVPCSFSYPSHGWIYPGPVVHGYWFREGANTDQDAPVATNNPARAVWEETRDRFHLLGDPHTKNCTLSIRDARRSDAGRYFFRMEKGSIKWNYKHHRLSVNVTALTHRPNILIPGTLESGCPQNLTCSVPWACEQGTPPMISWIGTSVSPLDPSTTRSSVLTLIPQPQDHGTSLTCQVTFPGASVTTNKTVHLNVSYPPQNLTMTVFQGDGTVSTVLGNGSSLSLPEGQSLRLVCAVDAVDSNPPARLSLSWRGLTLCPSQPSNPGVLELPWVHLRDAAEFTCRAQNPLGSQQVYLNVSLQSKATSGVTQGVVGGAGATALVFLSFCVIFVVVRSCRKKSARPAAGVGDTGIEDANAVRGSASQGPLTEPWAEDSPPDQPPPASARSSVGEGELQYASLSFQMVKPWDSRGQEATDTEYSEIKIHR

One assay deals with AMP-activated protein kinase, AMPK (Homo sapiens) (UniProt P54646+O43741+P54619+Q9UGJ0+Q9Y478+Q13131+Q9UGI9). Briefly: AMP-dependent Kinase enzyme assay. An in vitro enzyme assay that detects ADP turnover that is directly proportional to AMPK activity. This uses naive AMPK that is activated during the assay with MK-8722. Further details: scale not given: direction of the effect not stated beside the values. To be noted: 30 µM. It counts as functional.
For `COc1c(C2CCCN2C(=O)c2cc(Cl)c[nH]2)c(C)nn1C` (stereo not given), the Percent Effect turned out to be 4.66%.

As for `Cc1cc(C)c2cc(CNCc3ccccc3)c3nn(C)c(=O)n3c2c1`, the Percent Effect was -1.18%.

Take `CC(O)CN(CC(=O)NC(=O)NC1CC1)c1ccccc1` (stereo not given): the Percent Effect is -2.19%.

Take `Cc1cc(C)c2nc(CN3CCCC(c4cc[nH]n4)C3)cc(O)c2c1` (stereo not given): the Percent Effect was found to be 3.31%.

As for `CCOc1ncccc1NC(=O)c1cc(C)c(C)s1`, the Percent Effect is 3.33%.

Take `CN(C)CC(=O)N1Cc2nc(C(=O)NCc3ccncc3)oc2C1`: the Percent Effect was -4.75%.

`CCn1cnnc1CNC(=O)CCC(=O)c1ccc2c(c1)OCCO2`: the Percent Effect was -8.33%.

As for `CC(Oc1ccccc1C(F)(F)F)C(=O)NS(=O)(=O)C(C)C` (stereo not given), the Percent Effect worked out at 5.54%.

On to `Cn1c(C2CC2)nc2c1CCN(CC(=O)Nc1nncs1)C2`, for which the Percent Effect stood at 0.616%.

With `N#Cc1ncn(CCC(=O)Nc2ccc(Cl)cc2F)n1`, the Percent Effect is -0.288%.

For the molecule `Cc1cn2c(n1)CCC(NC(=O)c1nc(C)ncc1Cl)C2` (stereo not given), the Percent Effect worked out at 5.82%.

Consider `CN(C)c1ncc(CN2CCOC(C(=O)Nc3ccccc3)C2)cn1` (stereo not given), for which the Percent Effect turned out to be 2.21%.

Regarding `CC(=O)Nc1cc(C(=O)N2CCOCC2c2ccc(C)o2)ccc1F` (stereo not given), the Percent Effect was -3.55%.

`Cc1cnccc1CN1C[C@@H](O)[C@H](Oc2ccccc2)C1`: the Percent Effect was determined as 6.12%.

For `CC1=N[C@@]2(CC[C@@H]3CN(S(=O)(=O)N(C)C)C[C@@H]32)C(=O)N1CC(C)C`, the Percent Effect is 2.53%.

Consider `CCCS(=O)(=O)N1CCN(c2cc(-n3nc(C)cc3C)nc(C)n2)CC1`, for which the Percent Effect was -0.103%.

For the molecule `O=C(O)c1nnn(Cc2cccc(C(F)(F)F)c2)c1-c1cccnc1`, the Percent Effect was determined as 10.2%.

Take `CC(C)(N)CN1CCC(c2nnc(CN3CCCC3)n2C2CC2)CC1`: the Percent Effect worked out at 3.2%.

Consider `Cc1cccc(CNC(=O)CNc2cc(CO)ccc2Cl)c1`, for which the Percent Effect was 4.86%.

As for `COCC1CC2(CCN(Cc3cnn(C)c3)CC2)CN1c1ncccn1` (stereo not given), the Percent Effect came out at 0.218%.

A further assay concerns the target Sialic acid-binding Ig-like lectin 9 (Homo sapiens) (UniProt Q9Y336). Briefly: Hs-Siglec9 ALPHAscreen SOP 20170721. To be noted: 10 µM. Further details: scale not given: direction of the effect not stated beside the values. (Bead proximity is the source of the signal in Alpha formats.)
Take `Cc1ccccc1CNC(=O)CN1CCN(Cc2nccn2C)CC1`: the Percent Effect turned out to be 6.22%.

As to `CCC(=O)N1CCC2(CC1)c1nc[nH]c1CCN2S(C)(=O)=O`, the Percent Effect stood at 9.02%.

For the molecule `Cc1cc(C)n(-c2cncc(NCCNC(=O)CC3CCCC3)n2)n1`, the Percent Effect came out at 27.9%.

Turning to `Cn1ccnc1CNC(=O)N(CCCO)C1CCCc2ccccc21` (stereo not given), the Percent Effect was -4.25%.

Take `Cc1cccc(CCC(=O)N2CCOCC2c2c(C)n[nH]c2C)c1` (stereo not given): the Percent Effect came out at 6.45%.

For the molecule `COc1ccc(CC(=O)N2CCCCC2Cn2cccn2)cc1OC` (stereo not given), the Percent Effect is 0.458%.

`O=C(c1ccc[nH]1)N1CCC2(CC1)C(=O)Nc1ccccc12`: the Percent Effect turned out to be 18%.

With `Cc1ccc(CN2CCCC3(COCCN(Cc4c[nH]nn4)C3)C2)o1` (stereo not given), the Percent Effect was found to be 8.61%.

Take `CCSc1ccc(C(=O)Nc2c(C)nn(C(C)C)c2C)cn1`: the Percent Effect was -2.98%.

Consider `N#CC1(C(=O)N2CCN(Cc3cscn3)CC2)CCCC1`, for which the Percent Effect is -4.28%.

Take `CN(C)C(CNC(=O)c1cc2c([nH]c1=O)CCCC2=O)c1ccsc1` (stereo not given): the Percent Effect is 17.4%.

Turning to `Cn1nccc1C1CCN(CC(O)c2cccc(F)c2)CC1` (stereo not given), the Percent Effect stood at 2.12%.

Take `CC(C)N1CCC(Cc2cnc(-c3cccc(C(=O)O)c3)cn2)C1` (stereo not given): the Percent Effect is 1.95%.

Regarding `Cc1cn2c(n1)CCC(NC(=O)CCn1cncn1)C2` (stereo not given), the Percent Effect is -5.36%.

For `Cc1nc(CN(Cc2cccs2)C2CCS(=O)(=O)C2)oc1C` (stereo not given), the Percent Effect came out at 1.17%.

Regarding `c1csc(-c2nc(CN3CCOC(Cn4cccn4)C3)co2)c1` (stereo not given), the Percent Effect was 19.6%.

On to `CC1N(CC2CC2)C(=O)COC12CCN(Cc1nccs1)CC2` (stereo not given), for which the Percent Effect worked out at 11.6%.

On to `Cc1nn(CC(=O)N2CCN(c3ccccc3F)CC2)c(C)c1Cl`, for which the Percent Effect worked out at 2.9%.

Take `c1nc2c(c(C3CC3)n1)CCN(CC1CCOC1)CC2` (stereo not given): the Percent Effect is -7.53%.

For `Cc1nc(CN2CCCC(NCCOc3ccccc3)C2)no1` (stereo not given), the Percent Effect was -3.12%.

Turning to `COc1c(C2CCCN2C(=O)c2cc(Cl)c[nH]2)c(C)nn1C` (stereo not given), the Percent Effect was -0.555%.

Turning to `Cc1cc(C)c2cc(CNCc3ccccc3)c3nn(C)c(=O)n3c2c1`, the Percent Effect amounted to 8.69%.

Regarding `CC(O)CN(CC(=O)NC(=O)NC1CC1)c1ccccc1` (stereo not given), the Percent Effect is -7.69%.

As for `Cc1cc(C)c2nc(CN3CCCC(c4cc[nH]n4)C3)cc(O)c2c1` (stereo not given), the Percent Effect was -3.01%.

Turning to `CCOc1ncccc1NC(=O)c1cc(C)c(C)s1`, the Percent Effect was -1.86%.

As for `CN(C)CC(=O)N1Cc2nc(C(=O)NCc3ccncc3)oc2C1`, the Percent Effect is 4%.

On to `CCn1cnnc1CNC(=O)CCC(=O)c1ccc2c(c1)OCCO2`, for which the Percent Effect amounted to 6.97%.

Regarding `CC(Oc1ccccc1C(F)(F)F)C(=O)NS(=O)(=O)C(C)C` (stereo not given), the Percent Effect is -3.2%.

As to `Cn1c(C2CC2)nc2c1CCN(CC(=O)Nc1nncs1)C2`, the Percent Effect was found to be 7.43%.

For the molecule `N#Cc1ncn(CCC(=O)Nc2ccc(Cl)cc2F)n1`, the Percent Effect was determined as 4.01%.

Regarding `Cc1cn2c(n1)CCC(NC(=O)c1nc(C)ncc1Cl)C2` (stereo not given), the Percent Effect was found to be 3.39%.

Take `CN(C)c1ncc(CN2CCOC(C(=O)Nc3ccccc3)C2)cn1` (stereo not given): the Percent Effect was -8.34%.

For `CC(=O)Nc1cc(C(=O)N2CCOCC2c2ccc(C)o2)ccc1F` (stereo not given), the Percent Effect is -1.06%.

As to `Cc1cnccc1CN1C[C@@H](O)[C@H](Oc2ccccc2)C1`, the Percent Effect was 0.247%.

Regarding `CC1=N[C@@]2(CC[C@@H]3CN(S(=O)(=O)N(C)C)C[C@@H]32)C(=O)N1CC(C)C`, the Percent Effect was -13.6%.

Turning to `CCCS(=O)(=O)N1CCN(c2cc(-n3nc(C)cc3C)nc(C)n2)CC1`, the Percent Effect came out at 1.6%.

As for `O=C(O)c1nnn(Cc2cccc(C(F)(F)F)c2)c1-c1cccnc1`, the Percent Effect is -2.89%.

Regarding `CC(C)(N)CN1CCC(c2nnc(CN3CCCC3)n2C2CC2)CC1`, the Percent Effect is 2.76%.

Consider `Cc1cccc(CNC(=O)CNc2cc(CO)ccc2Cl)c1`, for which the Percent Effect is -0.518%.

Turning to `COCC1CC2(CCN(Cc3cnn(C)c3)CC2)CN1c1ncccn1` (stereo not given), the Percent Effect was found to be 12.7%.
